High-throughput results (PubChem)
HCV inhibitor = inhibitors of hepatitis C virus infection; Huh7.5.1 HCVcc-Cre infection, luciferase reporter, 44 h; Potency, µM (top dose mostly 41.8 µM), for the others: at the top dose activity change, negative = inhibition, actives largely listed as inhibitors; 3.4% of 340,000 active; AID 651820
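A cell-based infection assay in which seeded cells (1,000 per well) receive test compound after 4 h, are inoculated with HCVcc-Cre at approximately 0.5 moi, and are incubated 44 h before luminescence detection.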
AMA1-RON2 inh = disrupts binding of P. falciparum AMA1 to RON2 | Potency, µM (top dose mostly 58.2 µM), for the others: at the top dose activity change, negative = inhibition, usual class: inhibitors | AlphaScreen AMA1-biotinylated RON2 peptide binding | AID 720542 | 0.2% of 360,000 active;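 further: 0% = vehicle wells and -100% = peptide control; nearly all actives have a fitted effect of over 45% in size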
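AMA1 (3D7) with his tag at 25 nM final met compounds first, then biotinylated RON2 peptide at 25 nM; detection used donor plus acceptor beads, 10 µg/mL apiece, read by AlphaScreen after 30 min at room temperature.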
Pf growth 48h = P. falciparum growth inhibition at 48 hours (one generation); P. falciparum luciferase growth in erythrocytes, 48 h; Potency, µM (highest dose often 28.7 µM), for the others: at the highest dose activity change, negative = inhibition, actives largely listed as inhibitors; 5.9% of 310,000 active
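Firefly luciferase activity from engineered P. falciparum reports growth; inhibitors lower the luminescent signal. Cultures contained 2% hematocrit erythrocytes at 0.1% final parasitemia.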
AmpC no deterg = blocks E. coli AmpC beta-lactamase in detergent-free assay; 0.52% of 330,000 active; AID 485341; Potency, µM (doses to about 57.1 µM), without a hit: top-dose activity change, negative = inhibition, usual class: inhibitors; AmpC nitrocefin hydrolysis, absorbance 480 nm, 0.0001% Triton; P00811;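 further: plate controls were no compound for no effect and no enzyme for full effect; nearly all actives have a fitted effect of over 20% in size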
Target sequence (P00811 whole entry, looked up): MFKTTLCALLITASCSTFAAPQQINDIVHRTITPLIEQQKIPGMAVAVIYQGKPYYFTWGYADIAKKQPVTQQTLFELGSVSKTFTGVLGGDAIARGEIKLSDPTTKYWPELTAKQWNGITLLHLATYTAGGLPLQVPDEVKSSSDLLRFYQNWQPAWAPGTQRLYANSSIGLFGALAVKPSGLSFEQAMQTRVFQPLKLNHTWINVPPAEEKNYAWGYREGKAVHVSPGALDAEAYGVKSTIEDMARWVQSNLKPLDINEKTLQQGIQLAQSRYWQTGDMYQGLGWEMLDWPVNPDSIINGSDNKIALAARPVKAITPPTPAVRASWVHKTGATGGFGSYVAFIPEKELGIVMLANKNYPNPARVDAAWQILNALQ
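20 mM phosphate pH 7.0 + 0.01% (detergent screen) or 0.0001% Triton X-100; 5.3 nM AmpC reagent; cpd preinc 15 min RT; nitrocefin (800 uM stock) to start; A480 q20 s × 4 min; Activity was normalised to no-enzyme and no-compound control wells.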
Pf growth 96h = P. falciparum growth inhibition at 96 hours; P. falciparum luciferase reporter growth, 96 h; Potency, µM (series often up to 28.7 µM), inactives show top-dose activity change, negative = inhibition, hits mostly inhibitors; 6.9% of 320,000 active; AID 504834
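Infected RBCs, 2% Hct / 0.05% parasitemia final; luciferase-reporter P. falciparum; cpd 96 h, 37 C, 5% CO2; luciferase detection reagent; luminescence.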
AmpC detergent = AmpC beta-lactamase inhibition with detergent present; AID 485294; AmpC hydrolysis of nitrocefin, absorbance 480 nm, 0.01% Triton; 0.041% of 370,000 active; P00811; Potency, µM (doses to about 114 µM), for the others: at the highest dose activity change, negative = inhibition, hits mostly inhibitors;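 further: 0% = no-compound wells and -100% = no-enzyme wells; nearly all actives have a fitted effect of over 25% in size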
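AmpC (5.3 nM in the dispensed reagent) in 20 mM phosphate pH 7.0 with 0.01% (detergent screen) or 0.0001% Triton X-100 was preincubated with compounds for 15 min at room temperature. Nitrocefin was then added from an 800 uM solution, and hydrolysis was followed at 480 nm.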
Numbers without * were called inactive; u = inconclusive; x = no result given; [ ] = another dose, or the depositor's remark. Shown are actives, neighbours in structure and some others; about 11% of the full set was active somewhere. The call rests on the fitted dose curve; in most records, active means well fitted curve in the direction sought with a large enough effect; inconclusive means small, poorly fitted or top-dose-only effect, or another doubt; inactive means no such curve, though single readings can be large; an effect the other way counts as inactive or inconclusive. Unless noted, on the % scale 0 is the no-effect control and ±100 the full control effect; potency means the concentration at half of the fitted maximal effect.

SMILES	HCV inhibitor	AMA1-RON2 inh	Pf growth 48h	AmpC no deterg	Pf growth 96h	AmpC detergent
CCN(CC)S(=O)(=O)c1ccc(S(=O)(=O)N2CCN(CCC#N)CC2)cc1	12%	14%	23%	6%	-6%	-11%
COc1cc(NC(=O)COc2cc(O)c3c(c2)OC(C)(C)CC3=O)cc(OC)c1OC	0.32µM*	-11%	u	54%	4.1µM*	u
C1CCCC(N2CCNCC2)CC1	12%	-8%	16%	-15%	2.9µM*	u
CCOC(=O)Cn1c(S(=O)(=O)Cc2cccc(F)c2)nc(-c2ccccc2)c1-c1ccccc1	u	-6%	8.3µM*	-16%	5.9µM*	-10%
O=C(Nc1ccccc1Cl)C1CCCN(c2ncnc3c2nc2n3CCCCC2)C1 (stereo unspecified)	u	-1%	u	138%	6.6µM*	0%
COc1ccc(OCCOC(=O)c2cccc(-n3cnnn3)c2)cc1	-17%	-2%	53%	-36%	15µM*	2%
COc1cc(NC(=O)Cn2nc(C(F)(F)F)c3c2CCC3)cc(OC)c1OC	x	x	x	x	x	0%
CC(C)COc1ccc(C(=O)Nc2sc3c(c2C(=O)O)CC(C)(C)OC3)cc1	10µM*	-11%	47%	-34%	10%	1%
CCOC(=O)N1CCN(c2ncnc3nc[nH]c23)CC1	8%	-9%	7%	45µM*	9%	u
O=C(Nc1ccc(Cl)cc1C(=O)NCc1cccnc1)c1ccco1	u	-2%	-7%	-22%	-2%	3%
CC1(C)CC(=O)C(C=NCCN2CCN(C3CC(=O)N(c4ccc(Br)cc4)C3=O)CC2)=C(O)C1 (stereo unspecified)	29%	51%	31%	57%	13µM*	-4%
CCc1ccc(S(=O)(=O)Nc2cccc(-c3ccc(N4CCOCC4)nn3)c2)cc1	x	x	x	x	x	1%
CN1C(=S)NC(C)(C)CC1(C)c1ccc(O)cc1O (stereo unspecified)	22%	8%	-2%	-11%	-4%	-10%
CCOc1ccc(CNS(=O)(=O)c2ccc(-c3coc(C)n3)cc2)cc1OC	x	x	x	x	x	5%
CCn1c(SCC(=O)N2CCOCC2)nc2c([nH]c3ccccc32)c1=O	2%	11%	u	-16%	13µM*	-7%
Cc1cccc(N2CC(c3nc4ccc(C)cc4[nH]3)CC2=O)c1 (stereo unspecified)	x	x	x	x	x	-2%
COc1ccc(NC(=O)CSc2nnc(C)s2)cc1S(=O)(=O)N1CCOCC1	6%	11%	-18%	-11%	10µM*	u
O=C(CSc1nnc(-c2ccccn2)n1Cc1ccco1)c1ccc(-c2ccccc2)cc1	u	50%	-8%	-28%	1%[5.75 µM]	u
CC(=O)N1CCc2c(sc(NC(=O)CSc3ccccc3)c2-c2nc3ccccc3s2)C1	x	x	x	x	x	1%
CC(C)N=C(N)N=C(N)Nc1ccc(Cl)cc1	-13%	4%	1.2µM*	-3%	0.33µM*	4%
O=C(CSc1nc2ccccc2c(=O)[nH]1)Nc1ccc(C(=O)O)cc1	11%	u	40%	-9%	21%	7%
C[C@H](OC(=O)N1CCN(C(c2ccccc2)c2ccccc2)CC1)[C@@H]1O[C@@]2(C)CCC[C@H]1O2	-7%	-3%	6.6µM*	183%	4.7µM*	-1%
Cn1c(SCC(N)=O)nc2c([nH]c3ccccc32)c1=O	x	x	x	x	x	-2%
CC(=O)Nc1ccc(-c2cc(C(=O)O)c3c(-c4ccccc4)[nH]nc3n2)cc1	x	x	x	x	x	12%
